Measured values: PubChem BioAssay AID624288 (National Center for Advancing Translational Sciences (NCATS), 2012)
The whole screen tested about 340,000 compounds, of which about 1,400 (0.41%) were called active. Entries that show only a call come without a potency. Inconclusive results (about 4%) are left out. Calls come from the whole dose curve; cell line not stated here. For the sample, actives were picked, then their nearest neighbours and some compounds at random.
Potency is the fitted concentration of half-maximal effect.

Assay: qHTS for Antagonists of gsp, the Etiologic Mutation Responsible for Fibrous Dysplasia/McCune-Albright Syndrome: qHTS; note: nearly all actives have a fitted effect of over 65% in size
Conditions: gsp-mutant cells, cAMP HTRF, 30 min; series mostly up to 76.9 µM
Procedure, shortened: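 Measurement of cellular cAMP by homogeneous time-resolved fluorescence following a 30 min compound exposure at 37C. The PDE inhibitor […] was present throughout; the assay buffer was DPBS with 0.05% BSA and 0.005% Tween 20.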
For `COc1ccc(CNCCCn2cnc3c(OCc4ccccc4)ncnc32)cc1`, the Potency was “inactive”. With `CN(CC(=O)O)S(=O)(=O)c1ccc2oc3ccccc3c2c1` the Potency was “inactive”. With `COc1ccc(/C=N/NC(=O)Nc2ccc3nsnc3c2)c(OC)c1` the Potency was “inactive”. In the case of `CCC(=C/c1sc2ccc3ccccc3c2[n+]1C)/C=C1\Sc2ccc3ccccc3c2N1C`, the Potency is reported as 35.5 µM (active). For `O=C(O)c1ccc(S(=O)(=O)c2ccccc2)s1`, the Potency was “inactive”. For `O=C1C[C@@H]2c3c(cccc3CN1Cc1ccccc1)C[C@@H](O)[C@H]2O`, the Potency was “inactive”. In the case of `CSCCC(NC(=O)COc1ccccc1)C(=O)N1CCN(c2cccc(C(F)(F)F)c2)CC1` (stereo not given), the Potency is reported as “inactive”. For `O=C(Nc1cccc(Br)c1)C1CC(=O)N(C2CCCC2)C1` (stereo not given), the Potency was “inactive”. With `Cn1c(=O)n(C)c2cc(/C=N/NC(=O)c3cccc(Br)c3)ccc21` the Potency was “inactive”. For `O=c1c2ccccc2ncn1CCc1ccncc1`, the Potency was “inactive”. For `Cc1ccc(C)c(N2CCN(C(=O)CCc3nc4ccccc4[nH]3)CC2)c1`, the Potency was “inactive”. With `CNN/C(N=Cc1ccc([N+](=O)[O-])s1)=N\S(=O)(=O)c1cc(C)c(Cl)cc1SCc1ccccc1` the Potency was “inactive”. In the case of `O=S(=O)(c1ccc(NC(=S)NN=C(C2CC2)C2CC2)cc1)N1CCOCC1`, the Potency is reported as “inactive”. In the case of `COc1ccc(-c2sc3ccc(OC)cc3c2C#Cc2ccccn2)cc1`, the Potency is reported as 28.2 µM (active). For `COc1ccccc1C1/C(=C(/O)c2ccc(OC(C)C)cc2)C(=O)C(=O)N1c1cc(C)on1` (stereo not given), the Potency was 28.2 µM (active). For `O=C(COc1ccc(Cl)cc1[N+](=O)[O-])N1CCCCC1`, the Potency was “inactive”. For `CCCNC(=O)CCn1nc(-c2ccccc2)c2ccccc2c1=O`, the Potency was “inactive”. With `C(=N/Nc1cc(N2CCOCC2)nc(N2CCOCC2)n1)/c1ccccc1` the Potency was “inactive”. With `CSc1ncccc1C(=O)Nc1ccc2c(c1)OCO2` the Potency was “inactive”. For `CC(=O)c1cccc(NC(=S)N2CCCC2)c1`, the Potency was “inactive”.
